What was measured:
Test in all cases: DAPPL (digital affinity profiling via proximity ligation, sequencing); 10 mM Tris-HCl pH 7.5, 50 mM NaCl, 1 mM DTT, 4% glycerol, room temperature, 30 min; GST-TFs on glutathione beads, 16-mer random dsDNA library, 0.1% formaldehyde crosslink after washing; high values mean tight binding
FLI1 = target: T1, FLI1 (Homo sapiens, UniProt Q01543 1-452); conditions: protein: recombinant; tags: N-terminal GST; dsDNA, one strand shown
T1 sequence: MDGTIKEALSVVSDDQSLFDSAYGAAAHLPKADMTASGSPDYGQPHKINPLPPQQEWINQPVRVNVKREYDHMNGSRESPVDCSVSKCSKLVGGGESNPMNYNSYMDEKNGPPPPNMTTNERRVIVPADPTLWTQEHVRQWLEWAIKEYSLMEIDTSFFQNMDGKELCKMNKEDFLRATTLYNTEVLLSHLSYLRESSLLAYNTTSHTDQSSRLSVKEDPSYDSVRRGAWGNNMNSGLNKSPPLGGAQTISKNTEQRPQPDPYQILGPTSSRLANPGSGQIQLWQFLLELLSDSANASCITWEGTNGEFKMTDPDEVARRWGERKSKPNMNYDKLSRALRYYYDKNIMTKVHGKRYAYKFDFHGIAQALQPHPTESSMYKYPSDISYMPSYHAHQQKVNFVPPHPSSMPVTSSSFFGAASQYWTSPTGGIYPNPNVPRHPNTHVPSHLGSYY
Summary of the method: (§1)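 Human transcription factors fused to GST were expressed in yeast, captured on glutathione beads, given DNA barcodes and pooled with a GST-only negative control. Pools were incubated with 200 nmole of a 16-mer random double-stranded DNA library in Tris/NaCl/DTT/glycerol buffer at room temperature for 30 min. They were then washed, crosslinked with 0.1% formaldehyde, proximity-ligated (BsaI/T4 ligase, 1 h, 37 °C), PCR-amplified and sequenced on an Illumina NextSeq500. Binding signal is each 6-mer's read frequency for a factor divided by its frequency for the GST control.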

ELK1 = target: T2, ELK1 (Homo sapiens, UniProt P19419 1-428); conditions: protein: recombinant; tags: N-terminal GST; dsDNA, one strand shown
T2 sequence: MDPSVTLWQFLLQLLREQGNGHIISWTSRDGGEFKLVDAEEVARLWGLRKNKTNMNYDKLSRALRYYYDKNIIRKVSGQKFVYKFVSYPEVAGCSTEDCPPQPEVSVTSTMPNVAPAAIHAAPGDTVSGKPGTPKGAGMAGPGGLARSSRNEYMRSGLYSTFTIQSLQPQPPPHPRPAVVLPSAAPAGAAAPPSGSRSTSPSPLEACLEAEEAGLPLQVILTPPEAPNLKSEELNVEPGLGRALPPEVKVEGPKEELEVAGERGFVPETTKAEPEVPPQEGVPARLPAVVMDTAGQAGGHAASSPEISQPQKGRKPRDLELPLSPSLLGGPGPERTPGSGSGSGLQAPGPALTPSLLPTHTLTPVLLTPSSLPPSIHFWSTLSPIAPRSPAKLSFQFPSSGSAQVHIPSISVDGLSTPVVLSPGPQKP
Summary of the method: as §1

GABPA = target: T3, GABPA (Homo sapiens, UniProt Q06546 1-454); conditions: protein: recombinant; tags: N-terminal GST; dsDNA, one strand shown
T3 sequence: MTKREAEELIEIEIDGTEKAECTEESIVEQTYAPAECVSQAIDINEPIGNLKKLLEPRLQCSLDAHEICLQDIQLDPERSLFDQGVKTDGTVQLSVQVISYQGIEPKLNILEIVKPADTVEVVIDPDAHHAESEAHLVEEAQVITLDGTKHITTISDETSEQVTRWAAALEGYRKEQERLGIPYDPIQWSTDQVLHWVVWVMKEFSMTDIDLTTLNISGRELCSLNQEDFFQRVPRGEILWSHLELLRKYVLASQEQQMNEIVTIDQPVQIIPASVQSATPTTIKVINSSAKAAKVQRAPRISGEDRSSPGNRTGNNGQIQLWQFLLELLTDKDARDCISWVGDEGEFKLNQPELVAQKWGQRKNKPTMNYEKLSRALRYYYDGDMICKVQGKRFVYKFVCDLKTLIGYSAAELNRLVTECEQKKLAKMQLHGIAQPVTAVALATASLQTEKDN
Summary of the method: as §1

ERG = target: T4, ERG (Homo sapiens, UniProt P11308 1-479); conditions: protein: recombinant; tags: N-terminal GST; dsDNA, one strand shown
T4 sequence: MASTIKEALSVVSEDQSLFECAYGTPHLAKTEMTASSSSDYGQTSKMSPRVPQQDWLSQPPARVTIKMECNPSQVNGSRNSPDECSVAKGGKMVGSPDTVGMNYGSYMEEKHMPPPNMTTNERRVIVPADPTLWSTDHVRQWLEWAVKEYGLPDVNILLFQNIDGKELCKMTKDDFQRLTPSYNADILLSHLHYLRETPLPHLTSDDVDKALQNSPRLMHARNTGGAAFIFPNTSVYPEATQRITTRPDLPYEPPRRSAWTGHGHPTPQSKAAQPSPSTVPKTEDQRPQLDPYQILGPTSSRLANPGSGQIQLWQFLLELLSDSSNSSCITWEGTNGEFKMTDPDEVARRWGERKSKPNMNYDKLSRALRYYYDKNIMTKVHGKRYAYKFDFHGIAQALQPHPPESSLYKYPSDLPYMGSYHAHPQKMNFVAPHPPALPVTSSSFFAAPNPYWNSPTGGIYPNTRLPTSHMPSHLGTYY
Summary of the method: as §1

ELF1 = ELF1 (Homo sapiens, UniProt P32519 1-619); conditions: protein: recombinant; tags: N-terminal GST; dsDNA, one strand shown
ELF1, sequence (P32519 whole entry): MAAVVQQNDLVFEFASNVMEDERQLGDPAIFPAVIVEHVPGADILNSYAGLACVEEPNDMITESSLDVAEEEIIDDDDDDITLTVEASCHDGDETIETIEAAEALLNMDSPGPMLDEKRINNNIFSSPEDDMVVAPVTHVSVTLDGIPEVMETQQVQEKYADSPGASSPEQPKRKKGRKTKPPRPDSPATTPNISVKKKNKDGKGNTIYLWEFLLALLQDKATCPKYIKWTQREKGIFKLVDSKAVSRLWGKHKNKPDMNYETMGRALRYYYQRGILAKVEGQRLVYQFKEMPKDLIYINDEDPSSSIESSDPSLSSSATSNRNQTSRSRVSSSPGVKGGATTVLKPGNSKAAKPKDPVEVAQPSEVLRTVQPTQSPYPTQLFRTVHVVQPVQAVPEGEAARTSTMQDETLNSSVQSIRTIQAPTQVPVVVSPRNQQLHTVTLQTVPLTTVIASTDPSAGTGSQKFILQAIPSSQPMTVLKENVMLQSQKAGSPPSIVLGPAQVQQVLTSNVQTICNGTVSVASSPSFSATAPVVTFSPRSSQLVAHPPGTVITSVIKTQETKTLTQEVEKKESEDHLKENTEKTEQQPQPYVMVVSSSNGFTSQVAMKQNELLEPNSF
Summary of the method: as §1

EHF = target: T5, EHF (Homo sapiens, UniProt Q9NZC4 1-300); conditions: protein: recombinant; tags: N-terminal GST; dsDNA, one strand shown
T5 sequence: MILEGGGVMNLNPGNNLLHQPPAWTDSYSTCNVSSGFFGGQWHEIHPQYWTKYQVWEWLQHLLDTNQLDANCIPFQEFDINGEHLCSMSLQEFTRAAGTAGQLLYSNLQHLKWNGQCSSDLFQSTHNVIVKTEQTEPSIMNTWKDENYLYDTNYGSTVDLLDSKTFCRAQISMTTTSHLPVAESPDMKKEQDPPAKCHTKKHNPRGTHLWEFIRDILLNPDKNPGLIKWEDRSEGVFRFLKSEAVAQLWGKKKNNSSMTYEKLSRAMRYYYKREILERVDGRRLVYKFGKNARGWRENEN
Summary of the method: as §1

SPI1 = SPI1 (Homo sapiens, UniProt P17947 1-270); conditions: protein: recombinant; tags: N-terminal GST; dsDNA, one strand shown
Summary of the method: as §1

SPIB = SPIB (Homo sapiens, UniProt Q01892 1-262); conditions: protein: recombinant; tags: N-terminal GST; dsDNA, one strand shown
SPIB, sequence (Q01892 whole entry): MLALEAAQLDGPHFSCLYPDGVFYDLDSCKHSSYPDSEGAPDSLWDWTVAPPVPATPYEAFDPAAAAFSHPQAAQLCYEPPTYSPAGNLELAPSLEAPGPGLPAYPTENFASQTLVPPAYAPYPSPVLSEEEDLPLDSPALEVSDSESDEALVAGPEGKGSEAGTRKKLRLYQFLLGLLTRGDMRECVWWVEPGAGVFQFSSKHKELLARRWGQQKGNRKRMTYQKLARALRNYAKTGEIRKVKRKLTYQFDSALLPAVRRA
Summary of the method: as §1

ELK3 = target: T6, ELK3 (Homo sapiens, UniProt P41970 1-407); conditions: protein: recombinant; tags: N-terminal GST; dsDNA, one strand shown
T6 sequence: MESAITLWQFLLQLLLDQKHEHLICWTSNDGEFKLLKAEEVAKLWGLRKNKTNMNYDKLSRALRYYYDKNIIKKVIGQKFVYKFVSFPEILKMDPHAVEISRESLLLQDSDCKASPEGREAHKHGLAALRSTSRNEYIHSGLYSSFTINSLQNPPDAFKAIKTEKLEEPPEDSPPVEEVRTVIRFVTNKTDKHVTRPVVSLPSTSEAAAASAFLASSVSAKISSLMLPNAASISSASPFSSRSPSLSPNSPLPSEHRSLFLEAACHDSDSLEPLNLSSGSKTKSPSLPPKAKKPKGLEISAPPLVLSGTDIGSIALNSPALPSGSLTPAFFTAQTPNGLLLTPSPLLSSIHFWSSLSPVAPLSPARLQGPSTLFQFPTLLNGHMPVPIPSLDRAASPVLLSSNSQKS
Summary of the method: as §1

FEV = target: T7, FEV (Homo sapiens, UniProt Q99581 1-238); conditions: protein: recombinant; tags: N-terminal GST; dsDNA, one strand shown
T7 sequence: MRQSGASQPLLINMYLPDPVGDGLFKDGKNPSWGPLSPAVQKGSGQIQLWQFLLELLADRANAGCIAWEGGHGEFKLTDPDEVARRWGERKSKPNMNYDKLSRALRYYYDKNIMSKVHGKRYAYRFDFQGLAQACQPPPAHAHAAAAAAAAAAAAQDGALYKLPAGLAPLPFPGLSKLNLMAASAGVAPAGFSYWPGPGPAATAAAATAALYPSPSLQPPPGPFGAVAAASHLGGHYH
Summary of the method: as §1

ETV5 = ETV5 (Homo sapiens, UniProt P41161 1-510); conditions: protein: recombinant; tags: N-terminal GST; dsDNA, one strand shown
ETV5, sequence (P41161 whole entry): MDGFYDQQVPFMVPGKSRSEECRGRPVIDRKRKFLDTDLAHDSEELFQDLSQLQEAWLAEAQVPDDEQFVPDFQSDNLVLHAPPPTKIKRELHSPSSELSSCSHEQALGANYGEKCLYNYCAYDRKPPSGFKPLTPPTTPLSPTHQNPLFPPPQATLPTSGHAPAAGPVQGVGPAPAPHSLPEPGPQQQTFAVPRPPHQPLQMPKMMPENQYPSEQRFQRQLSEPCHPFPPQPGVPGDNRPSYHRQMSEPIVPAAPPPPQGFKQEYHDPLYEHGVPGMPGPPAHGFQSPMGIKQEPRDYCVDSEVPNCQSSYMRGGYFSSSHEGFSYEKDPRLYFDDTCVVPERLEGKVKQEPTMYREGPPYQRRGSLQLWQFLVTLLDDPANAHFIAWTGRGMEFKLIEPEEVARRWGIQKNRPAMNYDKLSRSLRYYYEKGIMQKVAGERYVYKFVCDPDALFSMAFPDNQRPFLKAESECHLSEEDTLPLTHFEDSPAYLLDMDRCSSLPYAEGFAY
Summary of the method: as §1

HSF1 = HSF1 (Homo sapiens, UniProt Q00613 1-529); conditions: protein: recombinant; tags: N-terminal GST; chain copies: 3; dsDNA, one strand shown
HSF1, sequence (Q00613 whole entry): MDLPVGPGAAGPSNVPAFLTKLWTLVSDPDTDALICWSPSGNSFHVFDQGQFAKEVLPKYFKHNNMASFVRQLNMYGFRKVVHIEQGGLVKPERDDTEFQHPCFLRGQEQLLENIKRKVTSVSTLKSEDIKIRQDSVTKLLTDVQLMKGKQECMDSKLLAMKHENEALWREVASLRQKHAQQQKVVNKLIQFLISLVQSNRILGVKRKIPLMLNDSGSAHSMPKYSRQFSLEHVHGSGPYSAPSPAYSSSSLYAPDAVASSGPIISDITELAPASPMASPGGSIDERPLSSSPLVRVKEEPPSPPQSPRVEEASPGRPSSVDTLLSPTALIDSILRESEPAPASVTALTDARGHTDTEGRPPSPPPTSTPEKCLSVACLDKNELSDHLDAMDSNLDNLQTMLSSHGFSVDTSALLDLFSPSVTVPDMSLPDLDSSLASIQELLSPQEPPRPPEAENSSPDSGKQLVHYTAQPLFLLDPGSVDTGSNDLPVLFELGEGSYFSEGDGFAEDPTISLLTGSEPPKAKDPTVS
Summary of the method: as §1

SPIC = target: T8, SPIC (Homo sapiens, UniProt Q8N5J4 1-248); conditions: protein: recombinant; tags: N-terminal GST; dsDNA, one strand shown
T8 sequence: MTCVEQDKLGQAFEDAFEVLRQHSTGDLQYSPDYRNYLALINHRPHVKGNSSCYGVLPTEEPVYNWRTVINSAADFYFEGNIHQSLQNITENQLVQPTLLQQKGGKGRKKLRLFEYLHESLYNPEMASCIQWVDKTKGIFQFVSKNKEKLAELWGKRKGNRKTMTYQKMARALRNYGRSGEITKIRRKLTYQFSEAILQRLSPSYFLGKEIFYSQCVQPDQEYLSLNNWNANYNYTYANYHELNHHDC
Summary of the method: as §1

ELF4 = ELF4 (Homo sapiens, UniProt Q99607 1-663); conditions: protein: recombinant; tags: N-terminal GST; dsDNA, one strand shown
ELF4, sequence (Q99607 whole entry): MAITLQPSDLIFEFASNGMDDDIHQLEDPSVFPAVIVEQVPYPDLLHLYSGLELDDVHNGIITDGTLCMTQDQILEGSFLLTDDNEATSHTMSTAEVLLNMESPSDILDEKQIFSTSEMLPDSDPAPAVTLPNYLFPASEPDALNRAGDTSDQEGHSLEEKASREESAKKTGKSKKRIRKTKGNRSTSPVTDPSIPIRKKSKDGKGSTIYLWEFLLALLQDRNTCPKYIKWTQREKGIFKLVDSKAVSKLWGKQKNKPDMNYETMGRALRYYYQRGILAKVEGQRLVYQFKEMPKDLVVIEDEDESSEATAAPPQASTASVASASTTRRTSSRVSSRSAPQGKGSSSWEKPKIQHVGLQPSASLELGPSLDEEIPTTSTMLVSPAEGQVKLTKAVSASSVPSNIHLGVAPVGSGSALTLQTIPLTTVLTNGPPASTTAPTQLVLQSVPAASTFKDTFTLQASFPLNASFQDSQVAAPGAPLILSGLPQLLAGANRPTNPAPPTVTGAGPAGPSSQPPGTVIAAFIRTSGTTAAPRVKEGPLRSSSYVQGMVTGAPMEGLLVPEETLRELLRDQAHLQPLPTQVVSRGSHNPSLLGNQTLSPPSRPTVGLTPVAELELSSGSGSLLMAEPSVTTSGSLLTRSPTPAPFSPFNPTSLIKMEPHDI
Summary of the method: as §1

ELK4 = target: T9, ELK4 (Homo sapiens, UniProt P28324-2 1-405); conditions: protein: recombinant; tags: N-terminal GST; dsDNA, one strand shown
T9 sequence: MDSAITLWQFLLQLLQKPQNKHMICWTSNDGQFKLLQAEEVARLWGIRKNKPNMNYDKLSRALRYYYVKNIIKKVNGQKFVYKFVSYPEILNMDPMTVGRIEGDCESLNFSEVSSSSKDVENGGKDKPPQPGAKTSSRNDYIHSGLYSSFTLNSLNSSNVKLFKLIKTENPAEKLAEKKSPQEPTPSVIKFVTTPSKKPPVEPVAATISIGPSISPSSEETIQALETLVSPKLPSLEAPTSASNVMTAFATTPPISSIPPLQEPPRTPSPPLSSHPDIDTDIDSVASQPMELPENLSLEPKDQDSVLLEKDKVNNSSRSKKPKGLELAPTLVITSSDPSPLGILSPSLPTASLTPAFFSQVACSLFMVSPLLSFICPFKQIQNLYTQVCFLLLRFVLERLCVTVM
Summary of the method: as §1

ETV2 = target: T10, ETV2 (Homo sapiens, UniProt O00321 1-342); conditions: protein: recombinant; tags: N-terminal GST; dsDNA, one strand shown
T10 sequence: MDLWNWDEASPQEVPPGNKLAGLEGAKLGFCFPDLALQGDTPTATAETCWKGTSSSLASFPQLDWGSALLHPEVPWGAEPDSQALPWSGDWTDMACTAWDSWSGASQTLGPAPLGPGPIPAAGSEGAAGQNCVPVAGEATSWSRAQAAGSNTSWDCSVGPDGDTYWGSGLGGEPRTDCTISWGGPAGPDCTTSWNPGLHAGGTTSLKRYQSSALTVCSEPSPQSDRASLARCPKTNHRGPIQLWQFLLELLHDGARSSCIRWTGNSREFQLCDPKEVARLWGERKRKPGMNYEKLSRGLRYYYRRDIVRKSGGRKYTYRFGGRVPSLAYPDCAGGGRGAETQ
Summary of the method: as §1

ELF3 = target: T11, ELF3 (Homo sapiens, UniProt P78545 1-371); conditions: protein: recombinant; tags: N-terminal GST; dsDNA, one strand shown
T11 sequence: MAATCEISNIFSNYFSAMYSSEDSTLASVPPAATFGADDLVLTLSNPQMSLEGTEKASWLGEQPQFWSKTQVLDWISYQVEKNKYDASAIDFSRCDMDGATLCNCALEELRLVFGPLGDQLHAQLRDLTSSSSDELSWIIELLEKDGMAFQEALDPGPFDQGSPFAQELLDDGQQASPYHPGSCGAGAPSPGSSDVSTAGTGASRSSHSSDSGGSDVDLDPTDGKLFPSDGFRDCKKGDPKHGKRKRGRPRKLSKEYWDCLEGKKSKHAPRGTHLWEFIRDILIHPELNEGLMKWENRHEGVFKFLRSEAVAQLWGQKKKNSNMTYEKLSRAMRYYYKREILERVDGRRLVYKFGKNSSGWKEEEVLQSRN
Summary of the method: as §1

CRX = CRX (Homo sapiens, UniProt O43186 1-299); conditions: protein: recombinant; tags: N-terminal GST; dsDNA, one strand shown
CRX, sequence (O43186 whole entry): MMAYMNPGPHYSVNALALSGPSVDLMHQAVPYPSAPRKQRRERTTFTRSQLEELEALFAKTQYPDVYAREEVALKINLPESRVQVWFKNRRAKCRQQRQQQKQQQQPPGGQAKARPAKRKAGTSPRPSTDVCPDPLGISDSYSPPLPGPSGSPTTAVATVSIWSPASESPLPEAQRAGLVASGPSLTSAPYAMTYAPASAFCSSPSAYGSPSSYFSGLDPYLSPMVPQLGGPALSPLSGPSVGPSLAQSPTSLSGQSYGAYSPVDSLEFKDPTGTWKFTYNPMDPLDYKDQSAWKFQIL
Summary of the method: as §1

ETV1 = ETV1 (Homo sapiens, UniProt P50549 1-477); conditions: protein: recombinant; tags: N-terminal GST; dsDNA, one strand shown
ETV1, sequence (P50549 whole entry): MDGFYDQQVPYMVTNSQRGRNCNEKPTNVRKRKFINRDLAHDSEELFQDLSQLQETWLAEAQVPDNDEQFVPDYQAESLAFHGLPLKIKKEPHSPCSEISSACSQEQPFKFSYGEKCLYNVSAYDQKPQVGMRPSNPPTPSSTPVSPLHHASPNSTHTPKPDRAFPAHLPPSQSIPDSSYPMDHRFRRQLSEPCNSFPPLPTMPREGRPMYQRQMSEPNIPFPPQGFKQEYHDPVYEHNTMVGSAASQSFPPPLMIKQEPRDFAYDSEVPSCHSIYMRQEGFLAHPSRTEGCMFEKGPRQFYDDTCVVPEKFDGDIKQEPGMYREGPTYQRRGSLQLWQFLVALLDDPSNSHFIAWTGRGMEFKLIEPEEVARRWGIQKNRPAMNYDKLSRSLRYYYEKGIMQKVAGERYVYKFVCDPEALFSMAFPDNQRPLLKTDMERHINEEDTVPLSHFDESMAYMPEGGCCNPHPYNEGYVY
Summary of the method: as §1

CTATGG
binding signal (FLI1): 1.25 fold enrichment (6-mer frequency, TF over GST control)
binding signal (ELK1): 1.14 fold enrichment (6-mer frequency, TF over GST control)
binding signal (GABPA): 1.21 fold enrichment (6-mer frequency, TF over GST control)
binding signal (ERG): 1.15 fold enrichment (6-mer frequency, TF over GST control)
binding signal (ELF1): 1.19 fold enrichment (6-mer frequency, TF over GST control)
binding signal (EHF): 1.3 fold enrichment (6-mer frequency, TF over GST control)
binding signal (SPI1): 1.17 fold enrichment (6-mer frequency, TF over GST control)
binding signal (SPIB): 1.19 fold enrichment (6-mer frequency, TF over GST control)
binding signal (ELK3): 1.2 fold enrichment (6-mer frequency, TF over GST control)
binding signal (FEV): 1.15 fold enrichment (6-mer frequency, TF over GST control)
binding signal (ETV5): 1.23 fold enrichment (6-mer frequency, TF over GST control)
binding signal (HSF1): 1.17 fold enrichment (6-mer frequency, TF over GST control)
binding signal (SPIC): 1.14 fold enrichment (6-mer frequency, TF over GST control)
binding signal (ELF4): 1.15 fold enrichment (6-mer frequency, TF over GST control)
binding signal (ELK4): 1.24 fold enrichment (6-mer frequency, TF over GST control)
binding signal (ETV2): 1.28 fold enrichment (6-mer frequency, TF over GST control)
binding signal (ELF3): 1.25 fold enrichment (6-mer frequency, TF over GST control)
binding signal (CRX): 1.11 fold enrichment (6-mer frequency, TF over GST control)
binding signal (ETV1): 1.18 fold enrichment (6-mer frequency, TF over GST control)
